Source: PubChem
HT1080 IDH1KD tx: qHTS for induction of synthetic lethality in tumor cells producing 2HG: qHTS for the HT-1080-IDH1KD cell line; Potency, µM (series often up to 46.1 µM), hits mostly cytotoxic; actives 2% (n = 360,000); HT-1080 IDH1 knockdown viability, ATP luminescence, 48 h
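HT-1080-IDH1KD cells (IDH1 knocked down), 750/well in RPMI with 5% FBS, treated with compound 48 h at 37 degrees C. Viability by CellTiter-Glo luminescence, normalised to DMSO and no-cell wells; concentration-response curves classed.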
DT40 TDP1 no CPT: qHTS for Inhibitors of human tyrosyl-DNA phosphodiesterase 1 (TDP1): qHTS in cells in absence of CPT; DT40 Tdp1-/- hTDP1 cells, no CPT, ATP luminescence, 48 h; Potency, µM (series often up to 46.2 µM), actives largely listed as inhibitors; actives 15% (n = 420,000); also: nearly all actives have a fitted effect of over 55% in size
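Luminescent ATP content (CellTiter-Glo) served as the growth readout. Knockout chicken DT40 cells expressing human TDP1 were exposed to compounds without camptothecin for a minimum 48 hr at 37 °C.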
IL1B secr inh: qHTS for Inhibitors of Inflammasome Signaling: IL-1-beta AlphaLISA Primary Screen; THP-1 LPS/ATP IL-1B secretion, AlphaLISA, 16 h; active compounds read low; activity change, % at 57.5 µM; actives 4.7% (n = 360,000); AID 743279, 2014; in the data active = activity change below about -50%; inconclusive = mostly about -30% to -49%
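THP-1 cells pretreated 1 hr with compounds (up to 57.5 uM final), then stimulated with LPS (250 ng/mL final) plus ATP (1.25 mM final); secreted IL-1B measured by AlphaLISA after 16 hr, decreased signal indicating inhibition.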
DT40 TDP1 CPT: qHTS for Inhibitors of human tyrosyl-DNA phosphodiesterase 1 (TDP1): qHTS in cells in presence of CPT; chicken DT40 Tdp1-/-;hTDP1 cells + 20 nM CPT, ATP luminescence, 48 h; Potency, µM (highest dose often 46.2 µM), hits mostly inhibitors; actives 12% (n = 420,000); AID 686979, 2013; also: nearly all actives have a fitted effect of over 55% in size
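Chicken DT40 Tdp1-/- cells stably complemented with human TDP1 were seeded at 400 cells/well in medium containing 20 nM camptothecin, exposed to pin-transferred compounds, and grown at 37 °C for at least 48 hr. Viability was read as ATP luminescence.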
12-LOX inh: Primary qHTS assay for inhibitors of human arachidonate 12S-lipoxygenase (ALOX12): Round 2. purified 12hLO, xylenol orange hydroperoxide absorbance. Potency, µM (doses to about 108 µM), usual class: inhibitors. actives 1.1% (n = 580,000). AID 1671190, 2021
Target sequence (P18054 whole entry, looked up): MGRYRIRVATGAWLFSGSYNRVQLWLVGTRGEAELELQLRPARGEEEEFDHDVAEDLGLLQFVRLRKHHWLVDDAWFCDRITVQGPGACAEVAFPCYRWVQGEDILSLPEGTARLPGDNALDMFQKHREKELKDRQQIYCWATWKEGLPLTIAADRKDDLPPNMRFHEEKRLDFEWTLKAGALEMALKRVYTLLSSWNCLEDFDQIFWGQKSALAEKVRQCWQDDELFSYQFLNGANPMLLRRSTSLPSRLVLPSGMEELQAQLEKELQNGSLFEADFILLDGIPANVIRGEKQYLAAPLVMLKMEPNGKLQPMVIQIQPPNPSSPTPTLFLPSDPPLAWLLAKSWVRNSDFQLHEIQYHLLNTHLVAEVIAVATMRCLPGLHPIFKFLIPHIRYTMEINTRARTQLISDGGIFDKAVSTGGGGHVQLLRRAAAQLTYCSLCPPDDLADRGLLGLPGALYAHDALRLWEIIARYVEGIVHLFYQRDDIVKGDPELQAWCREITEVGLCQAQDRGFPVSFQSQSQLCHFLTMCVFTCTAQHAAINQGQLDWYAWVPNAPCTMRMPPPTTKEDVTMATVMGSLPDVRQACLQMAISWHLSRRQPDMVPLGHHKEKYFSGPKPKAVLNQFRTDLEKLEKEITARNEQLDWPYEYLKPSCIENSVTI
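Hydroperoxide product was detected by ferrous iron/xylenol orange as the 573 to 405 nm absorbance ratio. Arachidonic acid at 40 uM (final) was turned over for 30 min at room temperature by 150 nM human 12hLO, pH 7.0 Hepes buffer, after 15 min compound preincubation.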
HT1080NT lethal: qHTS for induction of synthetic lethality in tumor cells producing 2HG: qHTS for the HT-1080-NT fibrosarcoma cell line; actives 1.6% (n = 360,000); AID 686970, 2013; HT-1080-NT fibrosarcoma viability, CellTiter-Glo ATP luminescence, 48 h; Potency, µM (doses to about 46.1 µM), usual class: cytotoxic;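 also: NT is the 2HG producing partner of a matched IDH1 knockdown line; nearly all actives have a fitted effect of over 55% in size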
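Viability by CellTiter-Glo luminescence after 48 h compound exposure at 37C of HT-1080-NT cells (750/well, RPMI, 5% FBS). % activity scaled between DMSO wells and medium-only wells, then curve-fitted and categorized by curve class.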
A number is an active result; - = inactive; ? = inconclusive; . = not tested or not shown; ! = not active in a repeat; [ ] = another dose, or the depositor's remark. The entries come from a sample that favours hits as a whole. Unless noted, calls follow the shape of the dose curve; as a rule, active = well fitted curve in the direction sought with a large enough effect; inconclusive = small, poorly fitted or top-dose-only effect, or another doubt; inactive = no such curve, though single readings can be large; an effect the other way counts as inactive or inconclusive.

SMILES	HT1080 IDH1KD tx	DT40 TDP1 no CPT	IL1B secr inh	DT40 TDP1 CPT	12-LOX inh	HT1080NT lethal
COc1ccc(-c2nc(CSCC(=O)N3CCN(c4ccccc4)CC3)c(C)o2)cc1	.	10µM	.	10µM	-	.
O=C1C(NS(=O)(=O)c2ccc(Cl)cc2)=C(N2CCCCC2)C(=O)c2ccccc21	?	18.4µM	?	25.9µM	?	?
O=C(Nc1sc2c(c1C(=O)N1CCCCC1)CCCC2)c1ccccc1Cl	.	?	.	?	-	.
Cc1ccsc1CN(C(=O)c1ccc(F)cc1)C1CCS(=O)(=O)C1 (configuration not stated)	.	.	.	.	-	.
Cc1cccc(N(CC(O)Cn2c3ccccc3c3ccccc32)S(=O)(=O)c2ccc(F)cc2)c1 (configuration not stated)	.	8.2µM	.	21µM	-	.
CCCC(=O)Nc1ccc(N2CCOCC2)cc1	-	-	-	-	-	-
COc1ccc(NS(=O)(=O)c2ccc3c(c2)OCCO3)cc1OC	?	5.8µM	-	7.31µM	-	-
CC(C)(O)C#Cc1ccc(C(=O)NCC(N)=O)cc1	.	.	.	.	-	.
C=CCN(C1CCCCC1)S(=O)(=O)c1ccc2c(c1)oc(=O)n2C	-	?	-	8.2µM	-	-
COc1ccc(Cl)cc1Nc1nc(-c2sc(NC(=O)C(C)(C)C)nc2C)cs1	-	3.7µM	-	5.2µM	?	-
COC(=O)c1ccc(Cn2nc(-c3ccc(C)cc3)ccc2=O)cc1	-	?	-	16µM!	?	-
COc1cc(OC)c2c(-c3ccccc3)cc(=O)oc2c1C(CC(=O)N1CCOCC1)c1ccc2c(c1)OCO2 (configuration not stated)	-	?	-	?	-	-
CN(CC(=O)Nc1ccccc1Cl)CC(=O)Nc1cccc2ccccc12	-	?	-	?	-	-
CC(C(=O)OCC(=O)c1ccc([N+](=O)[O-])cc1)N1C(=O)C2C3C=CC(C3)C2C1=O (configuration not stated)	-	?	-56	16µM	-	-
CC(C)CNC(=O)N(C)CC1CCOCC1	.	.	.	.	-	.
O=C1N=C(N2CCCCC2)S/C1=C\c1ccc(Cl)cc1	-	?	-	?	?	-
CC(=O)Nc1ccc(NC(=O)c2cc(-c3ccccc3)nc3ccccc23)cc1	-	11.6µM	-	?	-	-
COC(=O)c1ccc(Nc2ncnc3c2cnn3C)cc1	.	-	.	-	-	.
Cc1noc(C)c1CC(=O)N1CCCC2(C1)Nc1cccnc1NC2=NC1CCCC1 (configuration not stated)	.	.	.	.	-	.
CC1CCCC(NC(=S)NC(=O)c2ccco2)C1C (configuration not stated)	-	?	-	15µM	32µM	-
NNc1cccc(S(=O)(=O)c2cccc(NN)c2)c1	.	.	.	.	11.2µM	.
O=C(Nc1ccncc1)C1CCCN(S(=O)(=O)c2cccc3cccnc23)C1 (configuration not stated)	?	1.64µM	-	1.84µM	-	3.26µM
CC1CN(S(=O)(=O)c2cccc(C(=O)OCC(=O)NCc3ccccc3)c2)CC(C)O1 (configuration not stated)	-	?	-	?	-	-
C/C(CCc1oc2ccc(C)cc2c1-c1ccc(C)o1)=N\O	.	.	.	.	40µM!	.
C=CC[C@@H](CC(=O)NCCO)C(=O)NCCOC(=O)[C@@H](CC=C)Cc1ccc(F)cc1	-	-	-	-	-	-
SMILES	HT1080 IDH1KD tx	DT40 TDP1 no CPT	IL1B secr inh	DT40 TDP1 CPT	12-LOX inh	HT1080NT lethal
COc1ccc(-c2cc(C(=O)NCC3CC3)c3c(C)nn(-c4ccccc4)c3n2)cc1	.	.	.	.	-[6.33 µM]	.
CC(=O)Nc1cccc(C(=O)/C=C/c2cccs2)c1	-	21µM	-105	?	-	-
COc1ccc(-c2[nH]ncc2/C=N\NC(=O)c2ccc(Br)o2)cc1OC	-	-	-	-	-	-
CN1C(=O)c2ccccc2Sc2ccc(NC(=O)NC3CC3)cc21	-	?	-	?	-	-
CC(NC(=O)c1ccc([N+](=O)[O-])o1)C1CC2CCC1C2 (configuration not stated)	?	?	-92	21µM	.	?
COc1cc(OC)cc(-c2cc3nc(C)c(CCC(=O)O)c(C)n3n2)c1	-	?	-	-	?	-
NC(=O)c1ccc(N2CCN(c3ccc(O)cc3)CC2)c([N+](=O)[O-])c1	-	16µM	-	?	?	-
COc1cccc(N2C(=O)NC(=NC3CCCC3)C23CCCN(C(=O)c2ccccc2OC)C3)c1 (configuration not stated)	.	.	.	.	-[6.33 µM]	.
Cc1ccc(CNC(=O)C2CCN(S(=O)(=O)c3ccc4c(c3)oc(=O)n4C)CC2)cc1	.	-	.	-	-	.
Cc1cc2c3ccccc3ncn2n1	-	-	-	-	-	-
CCOc1nc(OCC#N)nc(N2CCOCC2)n1	.	.	.	.	-	.
CCN(CC)S(=O)(=O)c1ccc(C)c(NC(=S)N2CCN(Cc3ccc4c(c3)OCO4)CC2)c1	21µM	21µM	-	21µM	-	?
CC(C)(C)C(=O)N1CC[C@H]2CC(=O)N(Cc3cccnc3)CC[C@H]2C1	.	.	.	.	-	.
S=C(NCCc1ccccc1)Nc1c(Cl)cccc1Cl	-	23.1µM	-63.7	?	?	-
CC(=O)N1c2ccc(S(=O)(=O)N3CCC(C(=O)NC4CCC(C)CC4)CC3)cc2CC1C (configuration not stated)	-	-	-	-	-	-
CCCCNC(=O)c1ccc2c(c1)n(Cc1ccc(F)cc1)c(=O)c1ccnn12	.	.	.	.	-	.
O=C1/C(=C\c2cccnc2)CCc2ccccc21	?	18µM	-111	13µM	-	?
CCOc1cc(/C=C/c2nc3ccccc3c(=O)[nH]2)ccc1O	-	?	-	?	-	-
Clc1ccccc1C(c1ccccc1)(c1ccccc1)n1ccnc1	?	10µM	-	8.1µM	?	?
CC[C@@H](C)[C@H](NS(=O)(=O)c1cccc2ccccc12)C(=O)N[C@H](C=O)Cc1c[nH]c2ccccc12	.	5.3µM	.	5.9µM	?	.
